These results are taken from paper PMC12136788.

Changes are numbered by the printed parent chain. Over roughly 24,000 sequences, “enrichment r” has its median near 0.99; the highest 2% begin near 3.7. Only a selection was taken, and the highest values are over-represented in it overall.

Sequences and labels used below:
T1: UNK ZnF1-3 (human, UniProt Q9C0B0 31-174)
T1 sequence: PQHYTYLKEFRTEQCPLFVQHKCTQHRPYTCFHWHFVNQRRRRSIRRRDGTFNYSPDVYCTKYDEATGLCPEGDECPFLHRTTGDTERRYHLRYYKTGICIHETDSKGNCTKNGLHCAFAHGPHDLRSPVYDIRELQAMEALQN

B1: 7301359_7301479_2013_3pUTR_ENSMUSG00000024764_ENSMUST00000025675|mouse|control|control (ssRNA)
RNA: GGGAGUUCUACAGUCCGACGAUCGACACCCAUGACAGGAAAGCAGUGGUACGCCACUGAAAGGCAUCCCAGGGGUGCCAAGACAGUGGCACGAGUGCCUCAUUGAGGCGGUGAGGGGUGGGGCUCGGGAGAACAGGCAAAGGGCAACAGAGGAUUGAGCAUCA
B2: chr12:39756943:39756944:-_ENSG00000139116_ENST00000544797|hu_mus|hu_hu_hu_mus_False|8_28 (ssRNA)
RNA: GGGAGUUCUACAGUCCGACGAUCGGUUUGGCUGUUACCCCCAAGGGAAUCCUGCAAGAGUCUUGUCAGCUUAGAGUCUCUGUAAGGGACAUGGGUGGCUCUCUUGCUCUUGUCUCCCAAGGCGCUGAUUACAUUGCCAAGAGCCAACAGAGGAUUGAGCAUCA
B3: chr13:48835921:48835922:+_ENSG00000136156_ENST00000378565|hu_hu|FALSE|FALSE (ssRNA)
RNA: GGGAGUUCUACAGUCCGACGAUCGAUAUGGGUUAUACAAAUUAGUAACACAAGUUAUUUCUUAAAUUCCAAACAUUUUCUAAAAUAUUAUUACAGCAGAUGCCUAGGAUAUUAAAACAUAAAGGUGGAAAUCAUUCUCUAAAUCAACAGAGGAUUGAGCAUCA
B4: chr1:109605286:109605287:-_ENSG00000197780_ENST00000461096|hu_mus|hu_hu_hu_mus_True|78_98 (ssRNA)
RNA: GGGAGUUCUACAGUCCGACGAUCAAGUUUCAGAGUAUUCAGUGAUCACCUCUUUAACAAUUGUAAUCCUUAUUAUAAGCUAAGCAGAAUAAUAAUUUAAUACCGUAAGUGAACUACACACAAAGCCUGAACCGCGAAAAUGGUCAACAGAGGAUUGAGCAUCA
B5: chr5:128440902:128440903:+_ENSG00000066583_ENST00000173527|hu_mus|hu_hu_hu_mus_True|1_58 (ssRNA)
RNA: GGGAGUUCUACAGUCCGACGAUCUUGAACGGUGCUGCCAAGUCCUUUGGGGUAUUGUUCCGUUAUGAUAACUGGAAUUCCUAAAAUCCGAGCUCCUUGCAACAGUCUCUGUCCCACACUAAUGAUGUCCCCAAAGUACUUGAUCAACAGAGGAUUGAGCAUCA
B6: chr11:69466387:69466388:+_ENSG00000110092_ENST00000227507|hu_hu|motif|central (ssRNA)
RNA: GGGAGUUCUACAGUCCGACGAUCACACGUAAAGGAUGGAACCUAAUCCUCUCCCGAGACGCCUCCUUUGUGUUAAUGCCGGUUCUUACAACAGAGAAACAAGUACAUUAAUAUAAAAACGAGUUGAUUAUUGGGGUAUAAAAUCAACAGAGGAUUGAGCAUCA
B7: chr1:46159212:46159213:+_ENSG00000159596_ENST00000372025|hu_mus|hu_hu_hu_mus_True|58_58 (ssRNA)
RNA: GGGAGUUCUACAGUCCGACGAUCUCUGAUCCCUCCCAAGAAAGCUAGGAAACCGGCUCCAUAAGCCAUCUGAGUGAAAGCUAAUAUGGGGAUAUAAGACUUUGUUAUUACCAUGAGAAGUGGGGGAGCAGUAAAGGGGAUUAACAACAGAGGAUUGAGCAUCA
B8: chr11:69466387:69466388:+_ENSG00000110092_ENST00000227507|hu_hu|FALSE|FALSE (ssRNA)
RNA: B6 RNA with G80U, G81A
B9: chr2:27445747:27445748:+_ENSG00000084774_ENST00000264705|hu_hu|FALSE|FALSE (ssRNA)
RNA: GGGAGUUCUACAGUCCGACGAUCGGAGGCAGGGUCACCAGGCCCAUUACUUAAGAAGAGACCCUCAUACUCUUGGCUGUCUAGUGCAUGGUCCCAGGGUACCACAGUGACCUCAGCCCCACGCUGGCAGAGGCAUCGGAUCUGCAACAGAGGAUUGAGCAUCA
B10: chr9:95013113:95013114:-_ENSG00000196305_ENST00000443024|hu_hu|hu_hu_hu_mus_False|68_88 (ssRNA)
RNA: GGGAGUUCUACAGUCCGACGAUCCUCAGUCAGAAAGGGCGUGUAAGGAGCCAUAAGUCUGCACAGAGAAAGCAGAACACUGAACAGUGUCUCCAGAGCCAUGACACAGUCUUCCACCCCACUCUCACCCUUUAACCUCCUCCUCAACAGAGGAUUGAGCAUCA
B11: 142899929_142900494_654_CDS_ENSMUSG00000031004_ENSMUST00000033310|mouse|control|control (ssRNA)
RNA: GGGAGUUCUACAGUCCGACGAUCAAGGCCCUUGGCAUACACAAAAGAUCUUCUUGAAGCAGUCAUUUUUGAAGCUUUGGUAUCUUGACCUUCCCCAUCAGGGUCAGCACAGAAGCUAUCUCUUGAGGCUCGCCUUGAUGGUUCCAACAGAGGAUUGAGCAUCA
B12: chr15:57879074:57879075:-_ENSMUSG00000022361_ENSMUST00000070143|mus_hu|FALSE|FALSE (ssRNA)
RNA: GGGAGUUCUACAGUCCGACGAUCCAGCUGUCUGAGUGAGGAAAUCAGCUACAUUGCAGCAUUUUGGAAUUACUAAUAAAGCUAUAGUUAAAAAAUAAAAAGUUUAUAAAAAUGAAAGCAGCAUGCAUAUUCAAGGCUUUUUCACAACAGAGGAUUGAGCAUCA
B13: chr15:57879074:57879075:-_ENSMUSG00000022361_ENSMUST00000070143|mus_hu|motif|central (ssRNA)
RNA: B12 RNA with U82G, A83G
B14: chr6:136509389:136509390:+_ENSMUSG00000030213_ENSMUST00000032335|mus_hu|FALSE|FALSE (ssRNA)
RNA: GGGAGUUCUACAGUCCGACGAUCAAUAUUAUUAUCAGCUUUAUUUUUCUCAUCCAAUGAGUCUUUACUCUGAAUUUGCUCUAAUUUUUCAUCAGCUCCAUUUUUUUCAAGAAAAUCAUCAUCUUUAUUGCUACUUGGUUCUAUCAACAGAGGAUUGAGCAUCA
B15: chr12:111890518:111890519:-_ENSG00000204842_ENST00000389154|hu_hu|FALSE|FALSE (ssRNA)
RNA: GGGAGUUCUACAGUCCGACGAUCUUGGAUGUUACAAGAAAUCAACAUAUAUAUUUUAAAAACAAAAUAAAUGAAAUUCUAGUUUUCUGUGCUUCCAGUUGGUAGAAGCAGUAGAAGGGAGGAGGGAAUUUGGCCUUUCGGUUCCAACAGAGGAUUGAGCAUCA

The target of the test is T1, UNK ZnF1-3. Briefly: nsRBNS (natural sequence RNA bind-n-seq); RBNS binding buffer (assumed for nsRBNS): 25 mM Tris pH 7.5, 150 mM KCl, 3 mM MgCl2, 0.01% Triton X-100, 500 ug/ml BSA, 20 U/ml SUPERase-In, 4 C; UNK is unkempt and MSI1 is Musashi-1; names of the RNAs are library labels; protein concentration not given here; high values mean tight binding.
As for B1, the binding signal was 1.24 enrichment R. Molecule B2 had a binding signal of 0.697 enrichment R. Then B3, with 1.52 enrichment R; and B4, with 0.993 enrichment R; and B5, with 0.681 enrichment R.

B6 yielded a binding signal of 4.6 enrichment R. With B7 the figure was 1.4 enrichment R; with B8, 5 enrichment R; with B9, 1.01 enrichment R.

Take B10: the binding signal came out at 1.57 enrichment R. B11 registered a binding signal of 0.52 enrichment R. As to B12, the binding signal came out at 7.31 enrichment R. As for B13, the binding signal was 6.18 enrichment R. Then B14, with 0.334 enrichment R; and B15, with 1.07 enrichment R.
